Assay [1] deals with rat CYP2A2, Cyp2a2 (gene 24895) (UniProt P15149). Description: NVS_ADME_rCYP2A2: NovaScreen (NVS) CYP450-related Enzyme Activity (ADME) Assay for rat CYP2A2 (AID 2283116). A digest of the protocol: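 Cell-free recombinant rat CYP2A2 activity with fluorogenic substrate, fluorescence read 0.2 h after dosing. Chemicals screened at 10 uM in duplicate, hits then run in concentration-response up to 20 uM; signal loss versus acetonitrile baseline.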

For assay [2], the target named is rat CYP2C11, Cyp2c11 (gene 29277) (UniProt P08683). The experiment in a line: NVS_ADME_rCYP2C11: NovaScreen (NVS) CYP450-related Enzyme Activity (ADME) Assay for rat CYP2C11 (AID 2283118). A digest of the protocol: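 Cell-free recombinant rat enzyme with fluorescent substrate; readout 0.33 h after dosing, loss of signal versus acetonitrile control. Initial duplicate single-point at 10 uM; actives rerun in concentration series.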

In the next assay the test system is rat CYP2C6, gene 293989. Description: NVS_ADME_rCYP2C6: NovaScreen (NVS) CYP450-related Enzyme Activity (ADME) Assay for rat CYP2C6 (AID 2283120). The procedure, abridged: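 Cell-free recombinant rat CYP2C6 with fluorogenic substrate, read by fluorescence 1 h after dosing; acetonitrile as negative control. Primary screen at 10 uM in duplicate, actives then in concentration-response up to 20 uM.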

Assay [3] deals with rat CYP2C13, Cyp2c13 (gene 171521) (UniProt P20814). The experiment in a line: NVS_ADME_rCYP2C13: NovaScreen (NVS) CYP450-related Enzyme Activity (ADME) Assay for rat CYP2C13 (AID 2283121). A digest of the protocol:
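Recombinant rat CYP2C13 with fluorogenic substrate, 0.75 h cell-free incubation; primary screen in duplicate at 10 uM, actives followed in concentration series. Fluorescence loss relative to acetonitrile control indicates inhibition.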

The next assay has as its system rat CYP3A1, gene 25642. The experiment in a line: NVS_ADME_rCYP3A1: NovaScreen (NVS) CYP450-related Enzyme Activity (ADME) Assay for rat CYP3A1 (AID 2283126). The procedure, abridged: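 Cell-free recombinant CYP assay with fluorescent substrate, read 0.5 h after dosing. Screened at 10 uM in duplicate, hits at up to 20 uM in concentration-response; loss of signal versus acetonitrile baseline.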

The target of assay [4] is rat CYP3A2, Cyp3a2 (gene 266682) (UniProt P05183). Description: NVS_ADME_rCYP3A2: NovaScreen (NVS) CYP450-related Enzyme Activity (ADME) Assay for rat CYP3A2 (AID 2283128). The procedure, abridged:
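Cell-free rat CYP3A2 enzyme assay with fluorescent substrate, read 0.5 h after dosing. Primary duplicate screen at 10 uM; actives run in concentration-response up to 20 uM, relative to acetonitrile baseline.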

Assay [5] has as its target human Acetylcholinesterase (AChE), ACHE (gene 43) (UniProt P22303). Description: NVS_ENZ_hAChE: NovaScreen (NVS) Enzymatic Assay for human Acetylcholinesterase (AChE) (AID 2283129). The procedure, abridged:
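Cell-free colorimetric enzyme-activity assay; compounds read 0.33 hour after dosing, loss of signal vs DMSO baseline. Primary screen in duplicate at 25 uM single concentration, with active compounds retested in concentration series.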

The subject of a further assay is rat CYP2B1, gene 24300. The experiment in a line: NVS_ADME_rCYP2B1: NovaScreen (NVS) CYP450-related Enzyme Activity (ADME) Assay for rat CYP2B1 (AID 2283117). The procedure, abridged: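 Recombinant rat CYP2B1 with fluorogenic substrate, read at 0.75 h. Primary screen in duplicate at 10 uM; compounds meeting threshold (e.g., 30% inhibition) re-run in concentration-response up to 20 uM. Fitted against acetonitrile control.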

The target of assay [6] is rat CYP2D1, Cyp2d1 (gene 266684) (UniProt P10633). The experiment in a line: NVS_ADME_rCYP2D1: NovaScreen (NVS) CYP450-related Enzyme Activity (ADME) Assay for rat CYP2D1 (AID 2283122). A digest of the protocol:
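Cell-free fluorescence enzyme-activity assay on extracted rat CYP2D1 protein, read 0.75 h after dosing. Primary screen in duplicate at 10 uM; qualifying chemicals then run in concentration-response to 20 uM max, loss-of-signal versus acetonitrile baseline.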

For assay [7], the target named is rat CYP2D2, Cyp2d26 (gene 25053) (UniProt P10634). The experiment in a line: NVS_ADME_rCYP2D2: NovaScreen (NVS) CYP450-related Enzyme Activity (ADME) Assay for rat CYP2D2 (AID 2283124). The procedure, abridged: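 Recombinant rat CYP2D2 in a cell-free fluorogenic activity assay, fluorescence read 0.75 h after dosing. Primary screen in duplicate at 10 uM; actives re-run singly in concentration-response to 20 uM, relative to acetonitrile.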

Results filed as inconclusive are left out. The source made the active and inactive calls. Rule for the calls: active = hit-call score of the fitted dose curve at least 0.9, where 1 is the maximum; inconclusive = response in the unintended direction; inactive = score below 0.9.

Sequence of rat CYP2A2, Cyp2a2 (gene 24895) (P15149 whole entry, looked up): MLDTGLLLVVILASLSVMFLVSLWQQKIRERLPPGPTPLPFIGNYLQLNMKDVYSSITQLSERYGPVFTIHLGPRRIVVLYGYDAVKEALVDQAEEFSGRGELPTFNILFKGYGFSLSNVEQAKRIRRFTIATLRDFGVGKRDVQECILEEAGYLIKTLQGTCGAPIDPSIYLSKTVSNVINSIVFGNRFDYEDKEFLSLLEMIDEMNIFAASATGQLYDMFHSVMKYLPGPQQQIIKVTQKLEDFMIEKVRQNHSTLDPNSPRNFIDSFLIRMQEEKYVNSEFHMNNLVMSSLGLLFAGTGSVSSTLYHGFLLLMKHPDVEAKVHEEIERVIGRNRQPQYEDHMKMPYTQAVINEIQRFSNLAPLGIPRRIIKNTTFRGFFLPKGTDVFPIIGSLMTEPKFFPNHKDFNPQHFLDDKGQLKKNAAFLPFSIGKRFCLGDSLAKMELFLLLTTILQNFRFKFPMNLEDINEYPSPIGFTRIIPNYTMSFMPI
Sequence of rat CYP2D1, Cyp2d1 (gene 266684) (P10633 whole entry, looked up): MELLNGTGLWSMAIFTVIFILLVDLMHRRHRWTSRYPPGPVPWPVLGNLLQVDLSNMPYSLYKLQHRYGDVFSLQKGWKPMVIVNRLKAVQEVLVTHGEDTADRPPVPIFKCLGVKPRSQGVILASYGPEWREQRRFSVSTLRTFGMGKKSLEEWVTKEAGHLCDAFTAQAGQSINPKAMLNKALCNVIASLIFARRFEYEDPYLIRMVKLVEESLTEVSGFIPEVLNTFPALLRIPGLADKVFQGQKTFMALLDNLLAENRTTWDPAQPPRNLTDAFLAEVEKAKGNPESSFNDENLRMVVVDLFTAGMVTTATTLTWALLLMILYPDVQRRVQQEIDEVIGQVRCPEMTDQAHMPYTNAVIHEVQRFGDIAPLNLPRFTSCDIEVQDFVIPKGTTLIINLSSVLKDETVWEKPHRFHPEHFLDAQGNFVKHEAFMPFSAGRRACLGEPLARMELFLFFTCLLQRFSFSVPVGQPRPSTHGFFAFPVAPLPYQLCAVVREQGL
Sequence of rat CYP2C11, Cyp2c11 (gene 29277) (P08683 whole entry, looked up): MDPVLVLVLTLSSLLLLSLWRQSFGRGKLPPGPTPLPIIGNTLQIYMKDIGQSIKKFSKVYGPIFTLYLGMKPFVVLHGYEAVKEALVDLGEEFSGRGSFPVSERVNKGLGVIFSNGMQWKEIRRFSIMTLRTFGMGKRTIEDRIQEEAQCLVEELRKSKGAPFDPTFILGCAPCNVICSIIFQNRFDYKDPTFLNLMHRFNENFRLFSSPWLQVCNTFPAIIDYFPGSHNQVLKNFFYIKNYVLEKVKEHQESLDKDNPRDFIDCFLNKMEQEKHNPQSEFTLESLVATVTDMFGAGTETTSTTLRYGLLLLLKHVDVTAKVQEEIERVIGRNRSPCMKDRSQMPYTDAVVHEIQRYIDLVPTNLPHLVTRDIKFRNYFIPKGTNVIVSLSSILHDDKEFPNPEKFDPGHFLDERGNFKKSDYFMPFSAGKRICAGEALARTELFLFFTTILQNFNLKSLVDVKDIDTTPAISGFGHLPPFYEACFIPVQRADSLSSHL
Sequence of rat CYP2D2, Cyp2d26 (gene 25053) (P10634 whole entry, looked up): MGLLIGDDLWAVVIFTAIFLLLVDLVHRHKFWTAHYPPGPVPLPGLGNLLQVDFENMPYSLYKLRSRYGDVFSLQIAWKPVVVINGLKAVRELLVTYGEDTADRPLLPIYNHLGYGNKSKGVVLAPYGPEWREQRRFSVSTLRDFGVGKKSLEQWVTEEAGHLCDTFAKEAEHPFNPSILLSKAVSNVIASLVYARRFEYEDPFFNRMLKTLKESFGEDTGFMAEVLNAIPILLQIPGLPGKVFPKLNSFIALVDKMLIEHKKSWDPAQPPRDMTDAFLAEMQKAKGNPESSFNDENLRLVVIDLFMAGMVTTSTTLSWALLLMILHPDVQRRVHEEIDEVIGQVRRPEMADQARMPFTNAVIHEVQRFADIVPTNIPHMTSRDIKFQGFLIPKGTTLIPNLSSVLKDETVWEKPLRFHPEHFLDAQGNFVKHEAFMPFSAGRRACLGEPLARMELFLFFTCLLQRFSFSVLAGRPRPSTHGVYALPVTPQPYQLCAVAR
Sequence of rat CYP2C13, Cyp2c13 (gene 171521) (P20814 whole entry, looked up): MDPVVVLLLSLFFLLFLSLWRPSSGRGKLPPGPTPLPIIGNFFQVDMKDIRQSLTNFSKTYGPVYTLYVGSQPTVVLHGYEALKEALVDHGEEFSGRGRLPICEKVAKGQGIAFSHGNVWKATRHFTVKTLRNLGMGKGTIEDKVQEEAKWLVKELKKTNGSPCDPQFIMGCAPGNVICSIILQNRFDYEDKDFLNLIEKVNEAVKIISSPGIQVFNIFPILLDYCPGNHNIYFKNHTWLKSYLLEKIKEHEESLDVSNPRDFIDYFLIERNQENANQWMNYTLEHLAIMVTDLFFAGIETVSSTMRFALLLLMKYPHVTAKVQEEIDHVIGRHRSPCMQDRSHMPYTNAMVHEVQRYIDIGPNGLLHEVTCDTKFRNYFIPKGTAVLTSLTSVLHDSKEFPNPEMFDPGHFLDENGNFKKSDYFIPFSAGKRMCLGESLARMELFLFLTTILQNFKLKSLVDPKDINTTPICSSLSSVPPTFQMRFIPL
Sequence of rat CYP3A2, Cyp3a2 (gene 266682) (P05183 whole entry, looked up): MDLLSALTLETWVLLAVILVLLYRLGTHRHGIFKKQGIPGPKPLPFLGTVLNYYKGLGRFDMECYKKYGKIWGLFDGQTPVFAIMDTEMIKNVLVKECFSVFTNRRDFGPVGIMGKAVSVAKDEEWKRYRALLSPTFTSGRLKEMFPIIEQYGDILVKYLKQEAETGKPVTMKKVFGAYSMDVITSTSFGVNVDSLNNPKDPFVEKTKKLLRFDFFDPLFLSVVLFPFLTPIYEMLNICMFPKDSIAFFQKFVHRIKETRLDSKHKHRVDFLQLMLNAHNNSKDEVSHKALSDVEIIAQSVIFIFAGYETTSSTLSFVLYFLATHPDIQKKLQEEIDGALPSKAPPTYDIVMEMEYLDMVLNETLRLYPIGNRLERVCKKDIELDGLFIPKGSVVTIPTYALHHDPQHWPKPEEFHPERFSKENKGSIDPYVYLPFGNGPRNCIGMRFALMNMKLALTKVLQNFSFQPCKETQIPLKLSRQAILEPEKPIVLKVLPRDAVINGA
Sequence of human Acetylcholinesterase (AChE), ACHE (gene 43) (P22303 whole entry, looked up): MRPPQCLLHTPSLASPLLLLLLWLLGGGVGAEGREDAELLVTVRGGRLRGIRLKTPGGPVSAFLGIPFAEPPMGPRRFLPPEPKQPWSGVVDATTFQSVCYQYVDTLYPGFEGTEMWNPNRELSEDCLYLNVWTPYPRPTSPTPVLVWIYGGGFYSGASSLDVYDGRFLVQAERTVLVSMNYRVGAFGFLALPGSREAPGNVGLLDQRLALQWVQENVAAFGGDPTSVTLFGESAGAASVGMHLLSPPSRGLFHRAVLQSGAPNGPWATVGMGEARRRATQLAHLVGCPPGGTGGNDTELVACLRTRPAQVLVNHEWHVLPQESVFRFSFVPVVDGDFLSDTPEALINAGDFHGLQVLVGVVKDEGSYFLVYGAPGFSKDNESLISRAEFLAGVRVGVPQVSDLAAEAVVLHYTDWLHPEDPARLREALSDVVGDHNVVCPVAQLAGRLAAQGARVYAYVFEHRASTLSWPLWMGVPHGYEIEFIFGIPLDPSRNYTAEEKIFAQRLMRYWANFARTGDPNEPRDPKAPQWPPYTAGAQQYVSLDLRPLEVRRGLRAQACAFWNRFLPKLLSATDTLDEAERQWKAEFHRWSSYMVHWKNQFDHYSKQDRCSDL

The AC50 is the concentration giving half of the maximal activity seen. As to `COP(=S)(OC)Oc1ccc([N+](=O)[O-])cc1`, the AC50 in [1] was 5.69 µM (active); in assay [2], 2.77 µM (active); in the assay on rat CYP2C6, gene 293989, 0.344 µM (active); in assay [3], 6.55 µM (active); with rat CYP3A1, gene 25642 it was 6.49 µM (active); in assay [4], 4.97 µM (active). The call in [5] was inactive.
Consider `Oc1ccc(Cl)cc1Cc1ccccc1`, for which the AC50 with rat CYP2B1, gene 24300 was 6.42 µM (active); in assay [2] it was 7.16 µM (active); in the assay on rat CYP2C6, gene 293989, 5.19 µM (active); in assay [3], 6.35 µM (active); in assay [6], 10 µM (active); in assay [7], 5.11 µM (active). For the same compound, the AC50 in the assay with rat CYP3A1, gene 25642 was 8.2 µM (active).
`Oc1cc(Cl)ccc1Oc1ccc(Cl)cc1Cl`: in [7], the AC50 was 10 µM (active).
As to `CNC(=O)CSP(=S)(OC)OC`, the AC50 in the assay on rat CYP2C6, gene 293989 is 4.77 µM (active); in assay [4], 5.06 µM (active).
Turning to `CN1CSC(=S)N(C)C1`, in the assay with rat CYP2B1, gene 24300, the AC50 is 3.9 µM (active).
As for `C#CCN1C(=O)COc2cc(F)c(N3C(=O)C4=C(CCCC4)C3=O)cc21`, the results for the AC50 in [3] and in [4] were 0.992 µM (active) and 5.33 µM (active), respectively.
Turning to `CCCN(CCOc1c(Cl)cc(Cl)cc1Cl)C(=O)n1ccnc1`, the AC50 in assay [1] is 0.00934 µM (active); in the assay with rat CYP2B1, gene 24300, 0.0338 µM (active); in assay [2] it was 0.0766 µM (active); with rat CYP2C6, gene 293989, 0.166 µM (active); in assay [3], 0.191 µM (active); in [6], 1.22 µM (active). Moreover, the AC50 is 0.159 µM (active) in assay [7]; 0.549 µM (active) with rat CYP3A1, gene 25642; 1.39 µM (active) in [4].
For the compound `CC(C)(C)C(O)/C(=C\c1ccc(Cl)cc1Cl)n1cncn1` (centres undefined), the AC50 in assay [1] is 0.0195 µM (active); with rat CYP2B1, gene 24300 it was 0.0164 µM (active); in [2], 0.369 µM (active); in assay [3], 0.281 µM (active); in assay [6], 0.603 µM (active); in assay [7], 0.837 µM (active). Moreover, the AC50 with rat CYP3A1, gene 25642 is 0.631 µM (active); in assay [4], 0.669 µM (active).
Regarding `O=C(Nc1ccccc1)Nc1cnns1`, the compound was called inactive in assay [3]. Moreover, the AC50 in [6] was 8.7 µM (active); in assay [7] it was 4.41 µM (active).
With `N#Cc1c(Cl)c(Cl)c(Cl)c(C#N)c1Cl`, the result in [7] and in assay [5] was inactive. Besides, the AC50 is 1.22 µM (active) in the assay with rat CYP3A1, gene 25642 and 0.241 µM (active) in assay [4].

The values above are taken from PubChem BioAssay (EPA / NIEHS).
